Source: article PMC5540273 (PLoS ONE, 2017)

tested on: ERN1; conditions: concentration: 1 μM,replicates: in singlicate; n = 1
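Also: KINOMEscan kinase panel screen.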

Row | Structure (SMILES) | %Inh [%]
1 | Cl.Cl.NC[C@H](Cc1ccc(C(F)(F)F)cc1)NC(=O)c1cc(Br)c(-c2ccnc3[nH]ccc23)s1 [GSK1487252] | 5
2 | Nc1nc(Nc2ccccc2)cc(-c2ccc3c(N)n[nH]c3c2)n1 [GSK2225749] | 0
3 | CC(C)Nc1cc(-c2ccc3c(N)n[nH]c3c2)nc(N)n1 [GSK2221681] | 1
4 | CC(C)N1C(=O)Cc2cc(Nc3ncc(C(F)(F)F)c(NCc4cccc(S(C)(=O)=O)c4)n3)ccc21 | 30
5 | Cl.Cl.NC[C@H](CC1CCCCC1)NC(=O)c1cc(Br)c(-c2ccnc3[nH]ccc23)s1 [GSK1581427] | 25
6 | CN(C)CC(O)COc1ccc(Nc2nccc(-c3cnn4nc(N5CCOCC5)ccc34)n2)cc1 (stereo not drawn) [GW767488] | 75
7 | CCN(CC)CCOc1ccc(Nc2ncc3cc(-c4c(Cl)cccc4Cl)c(=O)n(C)c3n2)cc1 [SB-601273] | 40
8 | Cc1n[nH]c2ccc(-c3cc(OC[C@@H](N)Cc4ccccc4)cnc3-c3ccoc3)cc12.O=C(O)C(F)(F)F.O=C(O)C(F)(F)F [GSK507358] | 0
9 | Cc1occc1-c1nc(N)c(OC[C@@H](N)Cc2c[nH]c3ccccc23)cc1-c1cc2c(C)n[nH]c2cn1 [GSK1660450] | 16
10 | C[C@@H]1CCN(C(=O)CC#N)C[C@@H]1N(C)c1ncnc2[nH]ccc12 | 0
11 | Cl.Oc1cc(-c2nc(-c3ccccc3)[nH]c2-c2ccncc2)ccc1Cl [SB-386023] | 4
12 | O=C(NCCCN1CCOC1=O)c1cnc(NCc2cc(Cl)ccc2Cl)nc1NC1CCCC1 | 0
